Screens deposited in PubChem by National Center for Advancing Translational Sciences (NCATS).
Hits are enriched below; roughly 10% of the tested compounds scored in any of these assays.
KinaseGlo FLuc = counter-screen: inhibitors of Kinase-Glo firefly luciferase. Q27757. Kinase-Glo luciferase, ATP luminescence, 8 min. Potency, µM (highest dose often 38.3 µM), inactives show top-dose activity change, negative = inhibition, usual class: inhibitors. 200,000 compounds, 0.28% hits. AID 1379; active means well fitted inhibition curve with a large enough effect; inconclusive means small, poorly fitted or top-dose-only effect; further: potency means the concentration at half of the fitted maximal effect; nearly all actives have a fitted effect of over 60% in size
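Luminescence was the read-out, taken after 8-minute incubation at ambient temperature. Luciferase turned over luciferin with 10 uM ATP in imidazole pH 7.2 buffer containing KCl, MgCl2, Tween 20 and BSA.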
ALDH1A1 block = blocks purified human ALDH1A1 activity. 220,000 compounds, 7.3% hits. Purified ALDH1A1, NADH fluorescence, propionaldehyde substrate. Potency, µM (top dose mostly 75.3 µM), without a hit: top-dose activity, negative = inhibition, hits mostly inhibitors. P00352;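 further: potency means the concentration at half of the fitted maximal effect; plate controls were no enzyme wells and a reference inhibitor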
Target sequence (P00352 whole entry, looked up): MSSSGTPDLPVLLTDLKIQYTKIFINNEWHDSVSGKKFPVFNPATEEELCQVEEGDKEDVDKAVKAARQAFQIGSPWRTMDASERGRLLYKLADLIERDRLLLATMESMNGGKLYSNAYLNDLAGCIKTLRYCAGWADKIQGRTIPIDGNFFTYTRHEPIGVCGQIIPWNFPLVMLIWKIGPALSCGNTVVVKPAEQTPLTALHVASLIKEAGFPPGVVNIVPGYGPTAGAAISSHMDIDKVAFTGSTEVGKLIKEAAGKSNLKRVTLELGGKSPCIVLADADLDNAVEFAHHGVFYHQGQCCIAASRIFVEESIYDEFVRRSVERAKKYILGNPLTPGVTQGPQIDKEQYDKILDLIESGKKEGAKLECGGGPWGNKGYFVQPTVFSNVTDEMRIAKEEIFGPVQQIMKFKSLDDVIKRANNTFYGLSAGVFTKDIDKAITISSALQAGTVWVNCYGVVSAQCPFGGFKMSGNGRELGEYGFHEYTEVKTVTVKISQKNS
HPGD block = inhibitors of human 15-hydroxyprostaglandin dehydrogenase (HPGD); P15428; purified HPGD, NADH fluorescence kinetic, PGE2 substrate; Potency, µM, inactives show at the highest dose activity change, negative = inhibition, most hits filed as inhibitors; 150,000 compounds, 4.3% hits; AID 894; further: potency means the concentration at half of the fitted maximal effect
Target sequence (P15428 whole entry, looked up): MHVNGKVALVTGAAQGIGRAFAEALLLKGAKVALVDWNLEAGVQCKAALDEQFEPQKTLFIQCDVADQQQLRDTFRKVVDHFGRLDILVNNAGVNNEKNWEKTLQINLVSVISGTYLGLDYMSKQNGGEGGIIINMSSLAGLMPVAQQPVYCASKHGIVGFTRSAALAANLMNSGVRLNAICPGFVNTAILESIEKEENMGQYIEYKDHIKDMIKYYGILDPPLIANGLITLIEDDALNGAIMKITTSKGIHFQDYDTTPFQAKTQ
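20 nM HPGD preincubated 15 min at room temperature with compound in 50 mM Tris-HCl pH 8, 0.01% Tween 20. Started with 1 mM NAD+ and 30 uM prostaglandin E2; NADH fluorescence (360/450 nm) read 5 times over 30-s intervals, last minus first.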
PNC inhibitor = inhibitors of perinucleolar compartment assembly; PC3M PTB-GFP, PNC prevalence imaging, 16 h; active compounds read low; activity change (PNC), negative = inhibition, % at 10 µM; 140,000 compounds, 3.1% hits; AID 2417;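 active means readout at or below -70, meaning at least 70% loss of cells showing the perinucleolar compartment, a nuclear body marking cancer cells; inconclusive means readout between -30 and a set limit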;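 further: plate controls were DMSO wells for no effect and camptothecin positive control wells for full effect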
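Compounds are pinned in duplicate onto adhered PC3M cells stably expressing GFP-tagged PTB and incubated 16 h at 37 C. Cells are then fixed, nuclei stained with Hoechst, and PNC-positive cells counted.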
Lamin A splicing = LMNA splicing modulation | HeLa LMNA splicing GFP/RFP minigene ratio, 48 h | Potency, µM (series often up to 46.1 µM), inactives show at the highest dose ratio change, negative = inhibition, most hits filed as inhibitors | 200,000 compounds, 0.01% hits; active means well fitted inhibition curve with a large enough effect in the signal ratio, with a control signal flat, not every such curve was filed as active; inconclusive means small, poorly fitted or top-dose-only effect, or effect the other way, or a change in a side signal; the % refers to the signal ratio; further: potency means the concentration at half of the fitted maximal effect
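S3 HeLa cells stably expressing lamin A-EGFP splicing minigene plus DsRed2, 600 cells/well, 48 h compound exposure at 37C. Laser-scanning cytometry; analysed as GFP (500-530 nm)/RFP (575-640 nm) total intensity ratio; 0.5% DMSO vehicle.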
* marks the source's active call; other numbers are inactive results; [ ] = another dose, or the depositor's remark. Unless noted, the call rests on the fitted dose curve; in most records, active means well fitted inhibition curve with a large enough effect (not every such curve was filed as active); inconclusive means small, poorly fitted or top-dose-only effect, or another doubt; inactive means no such curve, though single readings can be large or run the other way. Unless noted, on the % scale 0 is the no-effect control and ±100 the full control effect.

What do the screens show for `COC(=O)c1sccc1S(=O)(=O)N1CCN(c2ccccc2OC)CC1`?
Lamin A splicing: 2%[46 µM]

How did N=c1c2c(-c3ccccc3)c(-c3ccccc3)n(Cc3ccco3)c2ncn1Cc1ccco1 do in these assays?
KinaseGlo FLuc: -5%; ALDH1A1 block: -1%; HPGD block: -2%; PNC inhibitor: 19; Lamin A splicing: inconclusive

How did CCN(CC)C(=O)c1cc(Cl)ccn1 do in these assays?
KinaseGlo FLuc: 0%; ALDH1A1 block: 32µM*

Results for CN1CCN(C(=O)c2cc(-c3ccco3)on2)CC1 ?
KinaseGlo FLuc: -4%; ALDH1A1 block: -5%; HPGD block: 32µM*; PNC inhibitor: 33; Lamin A splicing: 6%

Results for CCC(OC(=O)c1nsc(Cl)c1Cl)C(=O)NCc1ccco1 (centres undefined) ?
KinaseGlo FLuc: -2%; ALDH1A1 block: inconclusive; HPGD block: 10µM*; PNC inhibitor: -16; Lamin A splicing: 6%

What do the screens show for `O=C1CN(C(=O)CSc2nc(-c3ccccc3)cs2)c2ccccc2N1`?
KinaseGlo FLuc: 3%; ALDH1A1 block: 7%; HPGD block: 18µM*; PNC inhibitor: -91*; Lamin A splicing: inconclusive

How did Cc1snc(SCC(=O)c2ccc(F)cc2)c1C#N do in these assays?
KinaseGlo FLuc: -2%; ALDH1A1 block: inconclusive; Lamin A splicing: -14%[46 µM]

Results for CC1CCN(S(=O)(=O)c2ccc3c(c2)CCN3)CC1 ?
Lamin A splicing: -11%[46 µM]

How did COc1ccc(C2=C(C)C(N3CCC(C(=O)Nc4ccc(F)cc4C)CC3)=NS2(=O)=O)cc1 do in these assays?
Lamin A splicing: -14%[46 µM]

How did CN(C)c1ccc(NC(=O)c2cccc(N3C(=O)CCC3=O)c2)cc1 do in these assays?
KinaseGlo FLuc: 4%; ALDH1A1 block: 19µM*; HPGD block: -12%; PNC inhibitor: -8; Lamin A splicing: inconclusive

What do the screens show for `O=S(=O)(NC1CC1)c1ccc(S(=O)(=O)N2CCCc3ccccc32)cc1`?
KinaseGlo FLuc: -4%; ALDH1A1 block: inconclusive; HPGD block: -4%; PNC inhibitor: inconclusive; Lamin A splicing: inconclusive

Results for COC(=O)c1sccc1S(=O)(=O)N(CC(=O)NCc1ccc(F)cc1)c1ccccc1 ?
Lamin A splicing: -15%[46 µM]

How did O=C(CC(c1ccccc1)c1ccccc1)NCC1CCCO1 (centres undefined) do in these assays?
KinaseGlo FLuc: -1%; ALDH1A1 block: -3%; HPGD block: 7.9µM*; PNC inhibitor: 22; Lamin A splicing: 6%

How did CC(NC(=O)c1cc2ccccc2o1)C(=O)O (centres undefined) do in these assays?
KinaseGlo FLuc: 1%; ALDH1A1 block: 22µM*; HPGD block: -6%; PNC inhibitor: 2; Lamin A splicing: 4%

Results for O=C(N/N=C/c1cccc(O)c1)c1ccc(COc2cccc3cccnc23)cc1 ?
KinaseGlo FLuc: -1%; ALDH1A1 block: 3%; Lamin A splicing: 14%[46 µM]

What do the screens show for `O=C1NC(=NCc2ccccc2)S/C1=C/c1ccc(O)cc1`?
KinaseGlo FLuc: -37%; ALDH1A1 block: -8%; HPGD block: 2.8µM*; PNC inhibitor: 2; Lamin A splicing: -12%

Results for COc1cc(OC)cc(C(=O)NCC2CCCO2)c1 (centres undefined) ?
KinaseGlo FLuc: 1%; ALDH1A1 block: -2%; HPGD block: 25µM*; PNC inhibitor: -4; Lamin A splicing: -2%

How did CCN1C(=O)[C@H]2[C@H]3[C@H](O)[C@H](O)C/C(=N/OCC(C)C)[C@@H]3CC[C@@H]2C1=O do in these assays?
ALDH1A1 block: 9%[13.5 µM]

How did CC(C)CSc1nc2c(c(=O)[nH]c(=O)n2C)n1CC(O)COc1cccc2ccccc12 (centres undefined) do in these assays?
KinaseGlo FLuc: -4%; ALDH1A1 block: 18µM*; HPGD block: 13µM*; PNC inhibitor: 16; Lamin A splicing: 0%

How did CC(C)CNC(=O)c1cccc(NC(=O)c2ccc(Cl)c([N+](=O)[O-])c2)c1 do in these assays?
KinaseGlo FLuc: 0%; ALDH1A1 block: 2%; HPGD block: -22%; PNC inhibitor: -89*; Lamin A splicing: inconclusive

Results for O=C(CCn1c(=S)[nH]c2ccccc2c1=O)N1CCOCC1 ?
KinaseGlo FLuc: 1%; ALDH1A1 block: 2%; HPGD block: -14%; PNC inhibitor: 12; Lamin A splicing: 5%

Results for O=C(Cc1cccs1)N/N=C\c1ccc([N+](=O)[O-])s1 ?
KinaseGlo FLuc: 3%; ALDH1A1 block: 13µM*; Lamin A splicing: 7%[46 µM]

Results for O=C(NCCc1cccs1)C1CC(c2c(Cl)cccc2Cl)=NO1 (centres undefined) ?
KinaseGlo FLuc: 2%; ALDH1A1 block: -1%; HPGD block: 14µM*; PNC inhibitor: inconclusive; Lamin A splicing: 14%

How did Cc1[nH]c2ccccc2c1C(=O)C(=O)N1CCN(C(=O)c2ccco2)CC1 do in these assays?
KinaseGlo FLuc: 4%; ALDH1A1 block: 6.3µM*

Results for Cc1nc(Sc2ccc(Br)cc2)c(C#N)c(C)c1[N+](=O)[O-] ?
ALDH1A1 block: 0%

What do the screens show for `CS(=O)(=O)N1CCC[C@@]2(CCN(C(c3ccccc3)c3ccccc3)C2)C1`?
KinaseGlo FLuc: -1%; ALDH1A1 block: -12%; HPGD block: -4%

What do the screens show for `COC(=O)[C@@H]1C[C@@]2(O)[C@H](O)[C@H](O)[C@H](O)C[C@H]2N1Cc1c(F)cccc1Cl`?
KinaseGlo FLuc: 2%; ALDH1A1 block: inconclusive; HPGD block: 3%

How did COc1ccc(Nc2ncnc3onc(C)c23)c(OC)c1 do in these assays?
Lamin A splicing: -1%[46 µM]

Results for CCOC(=O)CNC(=O)CSc1nc(-c2cccc(C)c2)ns1 ?
KinaseGlo FLuc: -3%; ALDH1A1 block: 20µM*; Lamin A splicing: 9%[46 µM]

What do the screens show for `N#Cc1c2n(c(=S)n(-c3ccc(F)cc3)c1=O)CCCCC2`?
KinaseGlo FLuc: 1%; ALDH1A1 block: 7%

Results for CC(C)Sc1nnc(NC(=O)CCc2ccccc2)s1 ?
KinaseGlo FLuc: 0%; ALDH1A1 block: -1%

What do the screens show for `Cc1[nH]c2ccccc2c1NC(=O)CN1CCN(Cc2ccc3c(c2)OCO3)CC1`?
KinaseGlo FLuc: 1%; ALDH1A1 block: 0%; HPGD block: -3%; PNC inhibitor: 16; Lamin A splicing: 8%

Results for COc1ccc(Cl)cc1NC(=O)N1CCN(C2CCCCC2)CC1 ?
KinaseGlo FLuc: -3%; ALDH1A1 block: -2%; HPGD block: -6%; PNC inhibitor: -88*; Lamin A splicing: 9%

Results for CC1=Nn2c(nnc2-c2ccccc2Cl)SC1 ?
KinaseGlo FLuc: 0%; ALDH1A1 block: -11%; HPGD block: 25µM*; PNC inhibitor: 20; Lamin A splicing: 2%

Results for CCCc1cc(=O)[nH]c(SCc2csc(-c3ccccc3)n2)n1 ?
KinaseGlo FLuc: 2%; ALDH1A1 block: -7%; HPGD block: -28%; PNC inhibitor: inconclusive; Lamin A splicing: inconclusive
